# The source made the active and inactive calls.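 The calls were made as follows, unless noted: active = inhibition of the reporter signal at or above 50%; inactive = inhibition below 50%.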
# How the values were obtained:
# [1] = inhibitors of TNFa-induced NFkB p65 translocation, primary screen, imaging, HUVEC, MLSMR starter and 10KST1 sets (AID 438;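 active = inhibition above 20% together with a positive visual image hit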;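 also: compound added about 3h40 before a 20 min TNFalpha stimulation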;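 as to inhibition: signal is the nuclear over cytoplasmic p65 intensity ratio per well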); details: HUVEC TNFa-induced p65 nuclear translocation; cell count: measured here: nuclei count (cytotoxicity indicator), at 2.08 µM; inhibition: at 2 µM, stronger effect = higher value, 0% TNFa-plus-vehicle, 100% no-TNFa wells
# [2] = inhibitors of mutant huntingtin aggregation, primary screen, imaging, exon1htt(103Q)mCFP cells, high-content imaging (AID 483;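 active = visual image review flags a hit and inhibition of aggregation exceeds 20%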;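 also: compound exposure lasted 3 days before fixation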;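 as to nuclei count: percent of the per-plate median nuclei count of sample wells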); details: exon1htt(103Q)mCFP cell line, aggregate imaging, at 2 µM; inhibition of aggregation: stronger effect = higher value; nuclei count: measured here: cell count, toxicity
# [3] = inhibitors of E-selectin induction by TNFa, primary screen, imaging, HUVEC, immunofluorescence, MLSMR starter and 10KST1 sets (AID 487;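 active = visually confirmed hit in the image check and inhibition above 20%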;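 as to inhibition: signal is fraction of cell area covered by stained E-selectin grains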;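 as to nuclei count: 100% = median nuclei count of all wells on the same plate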); details: HUVEC TNFalpha-induced E-selectin immunofluorescence imaging, at 2 µM; inhibition: stronger effect = higher value; nuclei count: measured here: cell number, toxicity
# [4] = molecular target: Voltage-gated potassium channel subunit beta-2 (Rattus norvegicus) (UniProt P62483); assay: KvBeta enzyme negative modulators, primary screen, biochemical, NADPH fluorescence (AID 622;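 active = fluorescence slope higher than the sample average by over 3 SD, cut at about -0.22 in these data, passing the limit was not always enough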;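 also: slope of raw intensity against log time taken from 70 to 1610 s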); details: recombinant KvBeta, 4-cyanobenzaldehyde reduction, at 10 µM, stronger effect = higher value
# Chain of Voltage-gated potassium channel subunit beta-2 (Rattus norvegicus) (P62483 whole entry, looked up): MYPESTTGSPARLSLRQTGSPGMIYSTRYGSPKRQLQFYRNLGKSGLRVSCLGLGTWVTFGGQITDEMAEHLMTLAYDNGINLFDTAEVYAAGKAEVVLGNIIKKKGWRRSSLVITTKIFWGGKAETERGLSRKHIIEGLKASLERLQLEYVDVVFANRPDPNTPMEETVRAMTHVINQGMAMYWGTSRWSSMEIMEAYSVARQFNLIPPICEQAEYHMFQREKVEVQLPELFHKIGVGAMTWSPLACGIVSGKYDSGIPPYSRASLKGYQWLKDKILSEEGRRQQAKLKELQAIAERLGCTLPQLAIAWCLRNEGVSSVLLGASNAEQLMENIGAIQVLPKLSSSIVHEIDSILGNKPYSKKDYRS
# [5] = molecular target: Voltage-gated potassium channel subunit beta-2 (Rattus norvegicus) (UniProt P62483); assay: KvBeta positive modulators, primary screen, biochemical, NADPH fluorescence (AID 623;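 active = NADPH fluorescence slope more negative than the mean of all samples by about 3 SD, 99.7% confidence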;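 also: fluorescence intensity change per second fitted from 20 to 320 s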); details: Recombinant KvBeta, NADPH fluorescence decrease slope, 10 min; at 10 µM; stronger effect = lower value
# [6] = molecular target: Alpha-2C adrenergic receptor (Homo sapiens) (UniProt P18825); assay: modulators of alpha2C/GIRK thallium flux, primary screen, cell-based, HEK293 alpha2C/GIRK1/2 (AID 624;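 active = fluorescence slope after compound addition differing from the mean of all screened samples at 99.7% confidence, in either direction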;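 also: slope of fluorescence ratio to pre-addition baseline per second over 15 to 24 s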); details: thallium flux BTC fluorescence, at 10 µM, actives lie on both sides
# Chain of Alpha-2C adrenergic receptor (Homo sapiens) (P18825 whole entry, looked up): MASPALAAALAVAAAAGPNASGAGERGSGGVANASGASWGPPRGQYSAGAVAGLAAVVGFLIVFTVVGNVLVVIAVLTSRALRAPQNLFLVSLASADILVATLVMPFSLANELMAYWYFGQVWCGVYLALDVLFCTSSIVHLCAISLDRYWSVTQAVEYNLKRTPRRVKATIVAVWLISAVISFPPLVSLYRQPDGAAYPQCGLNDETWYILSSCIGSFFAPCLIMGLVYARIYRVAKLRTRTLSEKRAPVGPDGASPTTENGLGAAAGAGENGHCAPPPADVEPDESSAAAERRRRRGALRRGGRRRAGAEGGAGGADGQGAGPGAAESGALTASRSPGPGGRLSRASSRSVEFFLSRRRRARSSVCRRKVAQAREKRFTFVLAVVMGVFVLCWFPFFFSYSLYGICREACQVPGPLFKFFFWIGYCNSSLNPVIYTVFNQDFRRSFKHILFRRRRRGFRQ
# [7] = inhibitors of Sendai virus-induced IRF3 signaling, primary screen, TLR/RLR signaling modifier project, cell-based, Sendai virus stimulus, luciferase, 10K MLSCN set (AID 602276;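 active = inhibition at or above 50% at 10 µM; inactive = inhibition below 50%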;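 also: firefly luciferase from ISG56 promoter only with Renilla not read in this screen; 0% = Sendai virus plus DMSO and 100% = medium plus DMSO without virus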); details: HEK293 RL24 IRF3 luciferase reporter, at 10 µM, stronger effect = higher value
# [8] = inhibitors of poly I:C-induced TLR3 signaling, primary screen, cell-based, poly I:C stimulus, luciferase, 10K MLSCN set (AID 602277); details: HEK293-TLR3 RL24 IRF3 luciferase reporter, at 10 µM, stronger effect = higher value
Structure (SMILES),cell count [1],inhibition [1],inhibition of aggregation [2],nuclei count [2],inhibition [3],nuclei count [3],fluorescence slope [4],NADPH fluorescence slope [5],slope [6],inhibition [7],inhibition [8]
COCCCNC(=O)CCCn1c(=O)c2ccccc2n(CC(=O)Nc2c(C)cccc2C)c1=O,709,-4.7% (inactive),-15.7% (inactive),105%,-64% (inactive),99.1%,-0.505 (inactive),2.2e-05 (inactive),0.00674 (inactive),8.62% (inactive),32.1% (inactive)
Cc1c(C(=O)NCc2ccoc2)oc2ccc3c(c12)C(=O)CC(C)(C)O3,214,7.4% (inactive),-2.1% (inactive),78.2%,7.9% (inactive),103%,-0.531 (inactive),1.8e-05 (inactive),0.00522 (inactive),-46% (inactive),-231% (inactive)
C=CCSc1nc2c(c(=O)[nH]c(=O)n2C)n1CC,570,-3% (inactive),6.3% (inactive),36.2%,-48% (inactive),96.3%,-0.499 (inactive),-2.4e-05 (inactive),0.00669 (inactive),-5.1% (inactive),22.4% (inactive)
Cc1cc(=O)[nH]c(SCC(=O)NCc2ccco2)n1,355,8.2% (inactive),0% (inactive),95.2%,12.5% (inactive),98%,-0.57 (inactive),-7.3e-05 (inactive),0.00478 (inactive),18.4% (inactive),20.9% (inactive)
CCOC(=O)C1C(=O)N(C(=O)c2ccc(OC)cc2)CC1c1ccccc1 (stereo not drawn),423,-7.6% (inactive),-7.4% (inactive),99%,-39.2% (inactive),128%,-0.384 (inactive),-0.000151 (inactive),0.00629 (inactive),12.3% (inactive),22.3% (inactive)
CCCNC(=O)C1=C(C)C(=O)OC12CCC(C)CC2 (stereo not drawn),666,1.6% (inactive),-3.8% (inactive),115%,-28.8% (inactive),115%,-0.589 (inactive),1.9e-05 (inactive),0.00681 (inactive),3.82% (inactive),12% (inactive)
O=C(CSc1nnnn1C1CCCC1)NCc1ccc2c(c1)OCO2,816,-13.2% (inactive),3% (inactive),87.9%,-15.5% (inactive),138%,-0.475 (inactive),-4.8e-05 (inactive),0.00594 (inactive),1% (inactive),22.3% (inactive)
O=C(NCCCn1ccnc1)c1csc2ccccc12,337,4.7% (inactive),-23.2% (inactive),99.4%,-7.7% (inactive),113%,-0.414 (inactive),-3.7e-05 (inactive),0.00227 (inactive),10.2% (inactive),27.4% (inactive)
COC(=O)c1cc2ccsc2n1CC(=O)Nc1cc(C)cc(C)c1,510,-9.5% (inactive),-2.7% (inactive),115%,-22.5% (inactive),109%,-0.374 (inactive),9.4e-06 (inactive),0.0119 (inactive),-21% (inactive),-31% (inactive)
CCN(CC)Cc1nc2c(c(=O)[nH]1)C1(CCCCC1)Cc1ccccc1-2,443,9.9% (inactive),-2.4% (inactive),89.3%,-17% (inactive),101%,-0.589 (inactive),-5.5e-05 (inactive),0.00352 (inactive),10% (inactive),10.5% (inactive)
CCOC(=O)NC(=O)CSc1nnnn1-c1ccc(Cl)cc1,394,10% (inactive),2.2% (inactive),83.5%,-90.3% (inactive),110%,-0.297 (inactive),4.2e-05 (inactive),0.00637 (inactive),4.73% (inactive),15.2% (inactive)
CCCc1cc(Nc2cccc(OC)c2)n2ncnc2n1,708,-9.9% (inactive),-22.9% (inactive),100%,-8.3% (inactive),111%,-0.321 (inactive),-3e-05 (inactive),0.00589 (inactive),12.1% (inactive),16.3% (inactive)
Cc1ccc2c(c1)c1c3n2CC(=C2C(=O)OC(C)(C)OC2=O)NC3CCC1 (stereo not drawn),613,-10.5% (inactive),-5.4% (inactive),10.9%,-142% (inactive),139%,-0.589 (inactive),-1.7e-05 (inactive),0.00226 (inactive),16.6% (inactive),1.44% (inactive)
COc1ccc(C2C(C(C)=O)=C(O)C(=O)N2C)c(OC)c1 (stereo not drawn),464,3.8% (inactive),-2.5% (inactive),116%,-48.3% (inactive),136%,-0.461 (inactive),-1.6e-05 (inactive),0.00277 (inactive),5.02% (inactive),32% (inactive)
C1=Nc2c(NCc3ccccc3)ncnc2Oc2ccccc21,305,-0.2% (inactive),3.8% (inactive),98.1%,-17.3% (inactive),112%,-0.502 (inactive),-2.6e-05 (inactive),0.00376 (inactive),-11.5% (inactive),1.46% (inactive)
CC(C)(C)c1ccc2c(c1)OCC(C(=O)O)O2 (stereo not drawn),448,2% (inactive),-7.2% (inactive),110%,14.6% (inactive),90.7%,-0.547 (inactive),5.5e-05 (inactive),0.00589 (inactive),-8.63% (inactive),4.32% (inactive)
COc1ccc(S(=O)(=O)N(C)CC(=O)N2CCCCC2)cc1Cl,173,-15.7% (inactive),4.2% (inactive),94.8%,-2.3% (inactive),87%,-0.492 (inactive),-2.5e-05 (inactive),0.00667 (inactive),13.8% (inactive),15% (inactive)
Cc1cc(C)n(C(=O)C23CC4CC(CC(C4)C2)C3)n1,448,0.9% (inactive),14.6% (inactive),102%,-12% (inactive),89.4%,-0.514 (inactive),-2.3e-05 (inactive),0.00607 (inactive),6.1% (inactive),17.9% (inactive)
Cc1cc(C)cc(Nc2ncc3c(n2)CC(c2ccco2)CC3=O)c1 (stereo not drawn),465,-18.3% (inactive),-14.3% (inactive),106%,-88% (inactive),114%,-0.385 (inactive),-3e-05 (inactive),0.00418 (inactive),14.2% (inactive),-2.34% (inactive)
CCOC(=O)c1nnc2cc(-c3ccc(Br)cc3)nn2c1C,606,-1.7% (inactive),-4.4% (inactive),98.8%,-89.5% (inactive),105%,-0.558 (inactive),-6.5e-06 (inactive),0.006 (inactive),-72.6% (inactive),-129% (inactive)
C(#Cc1ccccc1)Cn1nnc2ccccc21,288,18% (inactive),11.6% (inactive),73.2%,-5% (inactive),103%,-0.336 (inactive),-2.1e-05 (inactive),0.00582 (inactive),-41.6% (inactive),-170% (inactive)
S=C(c1ccc(N2CCOCC2)cc1)N1CCCCC1,375,-1.3% (inactive),4.1% (inactive),111%,-68.1% (inactive),111%,-0.535 (inactive),-2e-05 (inactive),0.00689 (inactive),-29.8% (inactive),-15.7% (inactive)
COc1ccccc1C(=O)NC(C)C(c1cccs1)N1CCN(C)CC1 (stereo not drawn),547,-1.6% (inactive),0.7% (inactive),106%,-38.9% (inactive),114%,-0.394 (inactive),1.2e-06 (inactive),0.00389 (inactive),-13.5% (inactive),-8.87% (inactive)
COc1cc(Cn2c(-c3nonc3N)nc3ccccc32)ccc1C,329,-1.5% (inactive),-18.3% (inactive),65%,-20.1% (inactive),99.4%,-0.591 (inactive),-1.7e-05 (inactive),0.00556 (inactive),29.4% (inactive),53.2% (active)
O=C(NCc1ccccc1)C1CCCN(S(=O)(=O)c2cccnc2)C1 (stereo not drawn),230,-0.7% (inactive),0.8% (inactive),92.5%,-59.6% (inactive),98.3%,-0.549 (inactive),-1.4e-05 (inactive),0.0054 (inactive),5.96% (inactive),11% (inactive)
COc1ccccc1CCNC(=O)C1CCCO1 (stereo not drawn),665,-8.8% (inactive),-27.9% (inactive),118%,-45.2% (inactive),98.9%,-0.401 (inactive),-1.9e-05 (inactive),0.00423 (inactive),0.904% (inactive),-9.53% (inactive)
CCN(CC)C(=O)COc1ccc2oc(C)c(C(=O)OC(C)C)c2c1,455,12.5% (inactive),-21.2% (inactive),108%,-25.5% (inactive),126%,-0.42 (inactive),3.2e-05 (inactive),0.00275 (inactive),2.59% (inactive),17.4% (inactive)
CC(=O)N(c1ccc(Br)cc1)C1C=CS(=O)(=O)C1 (stereo not drawn),476,3.9% (inactive),25.9% (inactive),49.7%,-13.7% (inactive),102%,-0.551 (inactive),-4.3e-05 (inactive),0.00701 (inactive),13.8% (inactive),30% (inactive)
